From article PMC7862700, “An all-to-all approach to the identification of sequence-specific readers for epigenetic DNA modifications on cytosine” come the findings set out here.

What all share (test): DAPPL (digital affinity profiling via proximity ligation, sequencing); 10 mM Tris-HCl pH 7.5, 50 mM NaCl, 1 mM DTT, 4% glycerol, room temperature, 30 min; GST-TFs on glutathione beads, 16-mer random dsDNA library, 0.1% formaldehyde crosslink after washing; high values mean tight binding
One assay has as its target T1, FEV (Homo sapiens, UniProt Q99581 1-238).
T1 sequence: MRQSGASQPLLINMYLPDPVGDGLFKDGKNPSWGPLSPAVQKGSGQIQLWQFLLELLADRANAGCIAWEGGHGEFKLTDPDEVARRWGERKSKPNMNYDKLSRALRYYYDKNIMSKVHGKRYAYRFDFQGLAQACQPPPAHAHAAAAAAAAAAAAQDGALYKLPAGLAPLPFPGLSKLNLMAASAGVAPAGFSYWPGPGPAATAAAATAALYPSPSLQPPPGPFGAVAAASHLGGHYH
The following applies: protein: recombinant; tags: N-terminal GST; dsDNA, one strand shown. The gist of the method: (§1)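 Binding signal is each hexamer's read frequency for a factor divided by its frequency in the tag-only sample. The factors were GST-fused human transcription factors from yeast, captured on glutathione beads, DNA-barcoded and pooled with that sample. Pools were incubated with 200 nmole of a random double-stranded 16-mer DNA library in Tris/NaCl/DTT/glycerol buffer at room temperature for 30 min, then washed, crosslinked with 0.1% formaldehyde, proximity-ligated with BsaI/T4 ligase (1 h, 37 °C), PCR-amplified and sequenced on an Illumina NextSeq500.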

The next assay addresses ETV5 (Homo sapiens, UniProt P41161 1-510). The settings on record: protein: recombinant; tags: N-terminal GST; dsDNA, one strand shown. Put shortly:
as §1

The target of another assay is HSF1 (Homo sapiens, UniProt Q00613 1-529). The following applies: protein: recombinant; tags: N-terminal GST; chain copies: 3; dsDNA, one strand shown. Put shortly:
as §1

For the next assay, the target named is T2, SPIC (Homo sapiens, UniProt Q8N5J4 1-248).
T2 sequence: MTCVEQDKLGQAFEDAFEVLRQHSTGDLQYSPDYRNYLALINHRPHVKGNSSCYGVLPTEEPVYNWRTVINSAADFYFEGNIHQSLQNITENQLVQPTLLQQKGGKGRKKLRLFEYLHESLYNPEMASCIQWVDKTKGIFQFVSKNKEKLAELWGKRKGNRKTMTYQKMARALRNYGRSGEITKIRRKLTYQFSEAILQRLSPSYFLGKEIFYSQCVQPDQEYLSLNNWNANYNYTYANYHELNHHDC
The following applies: protein: recombinant; tags: N-terminal GST; dsDNA, one strand shown. The gist of the method: as §1

The target in another assay is ELF4 (Homo sapiens, UniProt Q99607 1-663). The settings on record: protein: recombinant; tags: N-terminal GST; dsDNA, one strand shown. The gist of the method: as §1
Chain of ELF4 (Q99607 whole entry): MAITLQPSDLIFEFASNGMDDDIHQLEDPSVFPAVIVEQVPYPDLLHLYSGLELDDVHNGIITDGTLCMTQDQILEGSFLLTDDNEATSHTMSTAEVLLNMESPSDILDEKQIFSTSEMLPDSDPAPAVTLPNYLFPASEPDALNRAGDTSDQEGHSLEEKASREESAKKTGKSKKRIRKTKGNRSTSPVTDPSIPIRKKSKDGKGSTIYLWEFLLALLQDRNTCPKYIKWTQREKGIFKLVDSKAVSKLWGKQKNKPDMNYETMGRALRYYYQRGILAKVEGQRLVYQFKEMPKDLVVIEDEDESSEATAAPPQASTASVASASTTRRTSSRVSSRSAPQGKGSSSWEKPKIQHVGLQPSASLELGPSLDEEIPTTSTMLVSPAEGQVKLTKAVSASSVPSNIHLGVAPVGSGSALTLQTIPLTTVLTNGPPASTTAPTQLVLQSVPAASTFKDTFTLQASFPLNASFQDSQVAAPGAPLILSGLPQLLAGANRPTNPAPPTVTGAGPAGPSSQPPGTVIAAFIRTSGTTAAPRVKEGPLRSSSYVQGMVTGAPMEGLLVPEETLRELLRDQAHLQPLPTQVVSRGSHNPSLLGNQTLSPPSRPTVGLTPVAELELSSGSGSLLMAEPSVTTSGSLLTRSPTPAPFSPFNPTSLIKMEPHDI
The next assay addresses T3, ELK4 (Homo sapiens, UniProt P28324-2 1-405).
T3 sequence: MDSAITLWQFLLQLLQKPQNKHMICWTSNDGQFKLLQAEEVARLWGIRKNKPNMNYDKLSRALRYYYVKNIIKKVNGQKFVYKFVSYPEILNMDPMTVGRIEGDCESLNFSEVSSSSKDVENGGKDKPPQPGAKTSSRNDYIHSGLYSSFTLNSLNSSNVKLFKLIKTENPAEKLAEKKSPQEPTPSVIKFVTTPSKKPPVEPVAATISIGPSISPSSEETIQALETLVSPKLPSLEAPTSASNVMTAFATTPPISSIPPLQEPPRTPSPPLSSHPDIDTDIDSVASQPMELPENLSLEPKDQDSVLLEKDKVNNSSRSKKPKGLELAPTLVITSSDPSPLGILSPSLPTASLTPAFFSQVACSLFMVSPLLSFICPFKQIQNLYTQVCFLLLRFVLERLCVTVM
The following applies: protein: recombinant; tags: N-terminal GST; dsDNA, one strand shown. Put shortly: as §1

The target of the next assay is T4, ETV2 (Homo sapiens, UniProt O00321 1-342).
T4 sequence: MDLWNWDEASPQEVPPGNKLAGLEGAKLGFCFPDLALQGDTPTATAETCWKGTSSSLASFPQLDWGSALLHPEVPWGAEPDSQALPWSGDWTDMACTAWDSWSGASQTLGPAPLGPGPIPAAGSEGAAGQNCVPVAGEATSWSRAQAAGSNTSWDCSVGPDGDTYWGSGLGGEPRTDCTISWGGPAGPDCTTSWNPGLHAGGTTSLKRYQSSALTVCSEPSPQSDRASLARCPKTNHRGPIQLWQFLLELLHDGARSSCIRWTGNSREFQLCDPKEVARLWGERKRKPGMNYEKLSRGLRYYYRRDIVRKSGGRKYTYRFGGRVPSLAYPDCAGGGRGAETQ
The settings on record: protein: recombinant; tags: N-terminal GST; dsDNA, one strand shown. The gist of the method: as §1

For a further assay, the target named is T5, ELF3 (Homo sapiens, UniProt P78545 1-371).
T5 sequence: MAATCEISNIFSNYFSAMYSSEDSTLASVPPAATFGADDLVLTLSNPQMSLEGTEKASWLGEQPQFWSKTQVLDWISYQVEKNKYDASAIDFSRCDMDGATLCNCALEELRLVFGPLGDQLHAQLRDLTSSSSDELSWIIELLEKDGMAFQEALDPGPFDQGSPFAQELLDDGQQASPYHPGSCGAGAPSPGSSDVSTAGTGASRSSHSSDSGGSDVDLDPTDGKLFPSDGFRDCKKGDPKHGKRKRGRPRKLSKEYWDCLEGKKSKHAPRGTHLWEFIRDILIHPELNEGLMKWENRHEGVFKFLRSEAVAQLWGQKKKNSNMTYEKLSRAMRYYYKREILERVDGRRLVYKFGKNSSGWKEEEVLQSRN
The following applies: protein: recombinant; tags: N-terminal GST; dsDNA, one strand shown. The gist of the method:
as §1

The target of the next assay is CRX (Homo sapiens, UniProt O43186 1-299). The settings on record: protein: recombinant; tags: N-terminal GST; dsDNA, one strand shown. The gist of the method:
as §1

A further assay has as its target ETV1 (Homo sapiens, UniProt P50549 1-477). The settings on record: protein: recombinant; tags: N-terminal GST; dsDNA, one strand shown. Put shortly: as §1
The next assay concerns the target T6, ERF (Homo sapiens, UniProt P50548 1-548).
T6 sequence: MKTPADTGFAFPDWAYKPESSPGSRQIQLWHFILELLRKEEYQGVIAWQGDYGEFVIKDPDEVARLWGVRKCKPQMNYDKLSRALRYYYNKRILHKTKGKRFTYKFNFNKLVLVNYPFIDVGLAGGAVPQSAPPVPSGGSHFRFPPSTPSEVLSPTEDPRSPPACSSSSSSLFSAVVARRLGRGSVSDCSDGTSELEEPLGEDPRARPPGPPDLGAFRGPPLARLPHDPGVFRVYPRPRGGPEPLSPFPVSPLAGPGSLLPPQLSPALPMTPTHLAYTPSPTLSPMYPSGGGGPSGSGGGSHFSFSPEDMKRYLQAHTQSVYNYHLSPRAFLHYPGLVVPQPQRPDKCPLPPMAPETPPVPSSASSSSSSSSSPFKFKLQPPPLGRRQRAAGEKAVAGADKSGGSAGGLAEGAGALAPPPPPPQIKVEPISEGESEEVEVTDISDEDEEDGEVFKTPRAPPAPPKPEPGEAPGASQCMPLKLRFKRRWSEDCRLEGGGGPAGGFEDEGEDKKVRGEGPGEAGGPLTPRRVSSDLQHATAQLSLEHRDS
The settings on record: protein: recombinant; tags: N-terminal GST; dsDNA, one strand shown. Put shortly: as §1

The target in another assay is T7, ETV3L (Homo sapiens, UniProt Q6ZN32 1-361).
T7 sequence: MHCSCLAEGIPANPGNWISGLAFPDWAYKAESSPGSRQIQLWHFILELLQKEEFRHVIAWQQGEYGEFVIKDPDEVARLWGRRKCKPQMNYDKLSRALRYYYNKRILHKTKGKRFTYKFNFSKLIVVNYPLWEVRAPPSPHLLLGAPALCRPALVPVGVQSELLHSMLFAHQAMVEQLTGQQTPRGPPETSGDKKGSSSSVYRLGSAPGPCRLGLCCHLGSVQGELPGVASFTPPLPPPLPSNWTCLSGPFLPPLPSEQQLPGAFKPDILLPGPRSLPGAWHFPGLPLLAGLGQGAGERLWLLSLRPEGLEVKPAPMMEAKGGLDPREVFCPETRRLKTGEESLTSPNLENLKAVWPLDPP
The settings on record: protein: recombinant; tags: N-terminal GST; dsDNA, one strand shown. The gist of the method: as §1

Another assay addresses T8, ETS2 (Homo sapiens, UniProt P15036 1-469).
T8 sequence: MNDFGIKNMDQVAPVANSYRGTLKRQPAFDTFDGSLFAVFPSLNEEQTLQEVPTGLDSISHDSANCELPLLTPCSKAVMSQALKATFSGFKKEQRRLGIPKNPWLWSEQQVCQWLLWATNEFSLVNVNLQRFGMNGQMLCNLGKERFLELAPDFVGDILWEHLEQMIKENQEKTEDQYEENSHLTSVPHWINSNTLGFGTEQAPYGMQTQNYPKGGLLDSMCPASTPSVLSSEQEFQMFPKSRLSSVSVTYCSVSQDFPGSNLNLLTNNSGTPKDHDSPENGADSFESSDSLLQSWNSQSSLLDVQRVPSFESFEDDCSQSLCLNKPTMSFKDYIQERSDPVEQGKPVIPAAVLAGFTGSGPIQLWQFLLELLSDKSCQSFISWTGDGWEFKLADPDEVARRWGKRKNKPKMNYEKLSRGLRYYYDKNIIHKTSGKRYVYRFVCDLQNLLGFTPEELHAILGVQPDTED
The following applies: protein: recombinant; tags: N-terminal GST; dsDNA, one strand shown. Put shortly: as §1

The next assay addresses T9, SPDEF (Homo sapiens, UniProt O95238 1-335).
T9 sequence: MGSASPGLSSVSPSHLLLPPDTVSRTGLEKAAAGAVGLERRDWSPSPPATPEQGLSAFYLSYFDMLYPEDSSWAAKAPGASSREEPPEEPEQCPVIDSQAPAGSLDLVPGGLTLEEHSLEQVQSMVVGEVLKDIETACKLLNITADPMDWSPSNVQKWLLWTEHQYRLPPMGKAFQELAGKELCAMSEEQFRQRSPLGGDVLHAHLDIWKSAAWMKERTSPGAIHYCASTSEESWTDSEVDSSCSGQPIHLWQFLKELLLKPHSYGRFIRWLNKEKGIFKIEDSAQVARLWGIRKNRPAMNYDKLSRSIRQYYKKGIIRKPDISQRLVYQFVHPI
The following applies: protein: recombinant; tags: N-terminal GST; dsDNA, one strand shown. The gist of the method: as §1

Another assay addresses T10, ETV7 (Homo sapiens, UniProt Q9Y603 1-341).
T10 sequence: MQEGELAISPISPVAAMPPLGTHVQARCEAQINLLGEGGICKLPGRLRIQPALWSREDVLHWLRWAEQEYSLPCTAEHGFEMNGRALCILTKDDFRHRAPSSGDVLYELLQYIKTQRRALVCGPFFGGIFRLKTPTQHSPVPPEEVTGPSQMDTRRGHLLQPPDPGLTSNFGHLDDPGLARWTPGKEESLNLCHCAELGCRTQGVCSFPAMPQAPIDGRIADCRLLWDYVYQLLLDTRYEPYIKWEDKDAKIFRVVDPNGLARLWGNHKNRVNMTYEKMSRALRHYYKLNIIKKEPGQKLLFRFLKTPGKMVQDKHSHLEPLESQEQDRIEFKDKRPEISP
The settings on record: protein: recombinant; tags: N-terminal GST; dsDNA, one strand shown. Put shortly:
as §1

The target of another assay is T11, ELF5 (Homo sapiens, UniProt Q9UKW6-2 1-255).
T11 sequence: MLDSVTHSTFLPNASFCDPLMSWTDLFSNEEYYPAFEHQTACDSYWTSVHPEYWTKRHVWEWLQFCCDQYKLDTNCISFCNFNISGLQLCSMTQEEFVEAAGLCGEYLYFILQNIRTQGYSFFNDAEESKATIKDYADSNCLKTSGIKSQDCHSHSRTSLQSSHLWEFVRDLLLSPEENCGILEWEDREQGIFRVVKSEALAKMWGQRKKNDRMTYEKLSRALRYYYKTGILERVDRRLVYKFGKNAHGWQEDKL
The following applies: protein: recombinant; tags: N-terminal GST; dsDNA, one strand shown. Put shortly: as §1

For a further assay, the target named is T12, ETV3 (Homo sapiens, UniProt P41162-2 1-143).
T12 sequence: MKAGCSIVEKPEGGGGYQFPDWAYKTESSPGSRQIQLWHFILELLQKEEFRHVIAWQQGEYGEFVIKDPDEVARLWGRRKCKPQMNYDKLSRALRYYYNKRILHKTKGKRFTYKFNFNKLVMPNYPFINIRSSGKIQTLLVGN
The following applies: protein: recombinant; tags: N-terminal GST; dsDNA, one strand shown. Put shortly: as §1

In a further assay the target is ETV6 (Homo sapiens, UniProt P41212 1-452). The following applies: protein: recombinant; tags: N-terminal GST; dsDNA, one strand shown. The gist of the method: as §1
Chain of ETV6 (P41212 whole entry): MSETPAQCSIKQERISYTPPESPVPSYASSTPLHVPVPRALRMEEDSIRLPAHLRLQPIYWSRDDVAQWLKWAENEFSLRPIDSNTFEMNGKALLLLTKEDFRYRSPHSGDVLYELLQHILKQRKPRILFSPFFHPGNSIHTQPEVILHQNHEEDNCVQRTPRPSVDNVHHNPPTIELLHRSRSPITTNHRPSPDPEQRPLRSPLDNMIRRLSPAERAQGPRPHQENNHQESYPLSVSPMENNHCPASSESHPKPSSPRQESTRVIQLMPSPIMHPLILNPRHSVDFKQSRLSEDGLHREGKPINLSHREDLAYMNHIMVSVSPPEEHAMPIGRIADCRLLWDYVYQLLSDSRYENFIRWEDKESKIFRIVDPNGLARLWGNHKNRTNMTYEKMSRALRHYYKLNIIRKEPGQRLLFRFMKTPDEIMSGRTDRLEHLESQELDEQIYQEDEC

Chain of CRX (O43186 whole entry): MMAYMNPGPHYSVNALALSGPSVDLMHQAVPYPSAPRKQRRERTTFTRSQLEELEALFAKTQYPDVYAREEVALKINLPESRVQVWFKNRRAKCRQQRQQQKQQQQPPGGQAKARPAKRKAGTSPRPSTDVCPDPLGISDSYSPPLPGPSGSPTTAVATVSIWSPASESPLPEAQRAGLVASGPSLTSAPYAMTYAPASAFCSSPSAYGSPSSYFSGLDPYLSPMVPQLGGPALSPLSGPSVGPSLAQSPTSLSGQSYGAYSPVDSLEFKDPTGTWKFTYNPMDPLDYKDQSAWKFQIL
Chain of ETV5 (P41161 whole entry): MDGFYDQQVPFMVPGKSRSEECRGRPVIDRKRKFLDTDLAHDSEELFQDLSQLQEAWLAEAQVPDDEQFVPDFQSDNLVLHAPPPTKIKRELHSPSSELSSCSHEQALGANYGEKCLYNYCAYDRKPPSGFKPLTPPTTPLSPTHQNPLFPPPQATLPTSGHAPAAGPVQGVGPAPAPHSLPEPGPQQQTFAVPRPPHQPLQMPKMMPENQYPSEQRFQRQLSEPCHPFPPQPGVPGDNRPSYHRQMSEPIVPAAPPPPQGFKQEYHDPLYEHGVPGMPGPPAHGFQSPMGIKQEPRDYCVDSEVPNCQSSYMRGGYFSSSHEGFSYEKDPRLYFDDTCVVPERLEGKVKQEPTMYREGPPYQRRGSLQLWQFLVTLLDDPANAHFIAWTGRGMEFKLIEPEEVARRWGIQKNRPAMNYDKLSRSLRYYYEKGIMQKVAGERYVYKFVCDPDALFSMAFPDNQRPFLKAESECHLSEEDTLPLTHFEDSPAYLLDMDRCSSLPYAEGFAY
Chain of ETV1 (P50549 whole entry): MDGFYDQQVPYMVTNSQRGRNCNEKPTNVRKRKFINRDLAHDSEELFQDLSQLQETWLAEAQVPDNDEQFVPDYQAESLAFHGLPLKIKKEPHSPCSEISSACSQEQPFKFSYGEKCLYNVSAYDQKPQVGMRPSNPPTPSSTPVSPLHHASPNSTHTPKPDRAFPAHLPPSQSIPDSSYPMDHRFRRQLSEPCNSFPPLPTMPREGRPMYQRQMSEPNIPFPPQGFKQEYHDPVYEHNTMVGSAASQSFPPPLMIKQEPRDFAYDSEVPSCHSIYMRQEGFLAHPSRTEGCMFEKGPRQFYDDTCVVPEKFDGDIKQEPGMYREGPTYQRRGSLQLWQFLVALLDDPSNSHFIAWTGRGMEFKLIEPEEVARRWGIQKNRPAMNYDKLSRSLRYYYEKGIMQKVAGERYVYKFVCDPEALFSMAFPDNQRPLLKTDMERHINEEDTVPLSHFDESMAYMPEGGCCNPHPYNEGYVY
Chain of HSF1 (Q00613 whole entry): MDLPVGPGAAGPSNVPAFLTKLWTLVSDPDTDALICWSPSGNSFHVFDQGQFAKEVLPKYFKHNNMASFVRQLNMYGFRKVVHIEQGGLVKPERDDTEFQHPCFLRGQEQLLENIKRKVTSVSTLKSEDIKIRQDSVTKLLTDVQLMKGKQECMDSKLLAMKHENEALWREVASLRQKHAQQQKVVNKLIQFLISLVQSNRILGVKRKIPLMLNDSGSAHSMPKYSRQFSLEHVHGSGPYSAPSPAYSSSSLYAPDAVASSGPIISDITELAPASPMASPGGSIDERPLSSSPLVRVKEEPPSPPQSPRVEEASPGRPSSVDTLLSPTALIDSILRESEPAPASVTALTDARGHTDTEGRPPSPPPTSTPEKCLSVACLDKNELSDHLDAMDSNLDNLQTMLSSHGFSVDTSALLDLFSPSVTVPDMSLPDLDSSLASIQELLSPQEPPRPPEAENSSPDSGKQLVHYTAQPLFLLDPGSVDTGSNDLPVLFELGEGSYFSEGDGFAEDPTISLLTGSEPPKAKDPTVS

As to CCGATA, the binding signal with FEV is 1.14 fold enrichment (6-mer frequency, TF over GST control); with ETV5, 1.15 fold enrichment (6-mer frequency, TF over GST control); in the assay with HSF1, 1.16 fold enrichment (6-mer frequency, TF over GST control); in the assay with SPIC, 1.2 fold enrichment (6-mer frequency, TF over GST control); with ELF4, 1.2 fold enrichment (6-mer frequency, TF over GST control); with ELK4, 1.08 fold enrichment (6-mer frequency, TF over GST control). Besides, the binding signal was 1.25 fold enrichment (6-mer frequency, TF over GST control) with ETV2; 1.05 fold enrichment (6-mer frequency, TF over GST control) with ELF3; 1.27 fold enrichment (6-mer frequency, TF over GST control) with CRX; 1.16 fold enrichment (6-mer frequency, TF over GST control) with ETV1; 1.13 fold enrichment (6-mer frequency, TF over GST control) in the assay with ERF; 1.05 fold enrichment (6-mer frequency, TF over GST control) in the assay with ETV3L. For the same sequence, the binding signal was 1.16 fold enrichment (6-mer frequency, TF over GST control) in the assay with ETS2; 1.05 fold enrichment (6-mer frequency, TF over GST control) with SPDEF; 1.06 fold enrichment (6-mer frequency, TF over GST control) with ETV7; 1.1 fold enrichment (6-mer frequency, TF over GST control) with ELF5; 1.14 fold enrichment (6-mer frequency, TF over GST control) with ETV3; 1.12 fold enrichment (6-mer frequency, TF over GST control) with ETV6.
